Results reported in PubChem BioAssay (EPA / NIEHS).
Results filed as inconclusive are left out. Some structures have more than one record in an assay (separate samples or runs), and their calls can disagree. Calls of active or inactive are those of the source. Rule for the calls, unless noted: active = hit-call score of the fitted dose curve at least 0.9, where 1 is the maximum; inactive = score below 0.9.

Assays:
[1] = molecular target: Glucocorticoid receptor (Homo sapiens) (UniProt P04150); assay: ATG_GR_TRANS: Attagene TRANS-FACTORIAL HepG2 Assay for human Glucocorticoid Receptor (GR) (AID 2282978; active = hit-call score of the fitted dose curve at least 0.9, where 1 is the maximum;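 note: activators score as hits since higher reporter transcript over DMSO is fitted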); settings: HepG2 Attagene TRANS GR reporter, mRNA transcription
Glucocorticoid receptor (Homo sapiens), sequence (P04150 whole entry, looked up, the tested form may be a part): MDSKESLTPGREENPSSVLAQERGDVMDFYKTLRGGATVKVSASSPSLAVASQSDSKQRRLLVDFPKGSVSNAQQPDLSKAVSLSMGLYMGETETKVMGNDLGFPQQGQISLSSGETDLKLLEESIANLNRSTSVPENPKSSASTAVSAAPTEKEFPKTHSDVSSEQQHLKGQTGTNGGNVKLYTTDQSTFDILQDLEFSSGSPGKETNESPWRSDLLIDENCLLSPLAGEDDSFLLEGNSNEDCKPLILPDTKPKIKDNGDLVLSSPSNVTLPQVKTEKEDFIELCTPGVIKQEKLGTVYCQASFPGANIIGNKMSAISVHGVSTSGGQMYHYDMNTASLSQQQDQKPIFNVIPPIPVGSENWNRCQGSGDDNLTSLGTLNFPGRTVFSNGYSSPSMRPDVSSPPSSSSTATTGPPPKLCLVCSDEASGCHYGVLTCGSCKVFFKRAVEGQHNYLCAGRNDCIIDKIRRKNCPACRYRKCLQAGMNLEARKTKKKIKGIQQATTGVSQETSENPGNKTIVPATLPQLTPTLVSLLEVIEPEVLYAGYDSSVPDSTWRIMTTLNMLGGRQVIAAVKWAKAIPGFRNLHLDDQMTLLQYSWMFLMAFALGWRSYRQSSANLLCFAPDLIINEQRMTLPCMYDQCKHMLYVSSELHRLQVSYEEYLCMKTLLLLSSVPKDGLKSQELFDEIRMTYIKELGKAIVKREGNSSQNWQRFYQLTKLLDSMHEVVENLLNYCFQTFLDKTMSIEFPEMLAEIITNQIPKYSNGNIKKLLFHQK
Outline: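 HepG2 cells transiently transfected with multiplexed reporter units in which chimeric NR-GAL4 proteins drive GAL4-UAS reporters; 24 h compound exposure. Reporter mRNA measured by RT-PCR, 6-FAM labelling, HpaI digestion and capillary electrophoresis; gain-of-signal fitted versus DMSO.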

[2] = molecular target: Bile acid receptor (Homo sapiens) (UniProt Q96RI1); assay: ATG_FXR_TRANS: Attagene TRANS-FACTORIAL HepG2 Assay for Farnesoid X Receptor (FXR) (AID 2282979; active = hit-call score of the fitted dose curve at least 0.9, where 1 is the maximum;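 note: hits raise reporter mRNA above DMSO so AC50 marks FXR activation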); settings: HepG2 Attagene TRANS FXR-GAL4 reporter transcription
Bile acid receptor (Homo sapiens), sequence (Q96RI1 whole entry, looked up, the tested form may be a part): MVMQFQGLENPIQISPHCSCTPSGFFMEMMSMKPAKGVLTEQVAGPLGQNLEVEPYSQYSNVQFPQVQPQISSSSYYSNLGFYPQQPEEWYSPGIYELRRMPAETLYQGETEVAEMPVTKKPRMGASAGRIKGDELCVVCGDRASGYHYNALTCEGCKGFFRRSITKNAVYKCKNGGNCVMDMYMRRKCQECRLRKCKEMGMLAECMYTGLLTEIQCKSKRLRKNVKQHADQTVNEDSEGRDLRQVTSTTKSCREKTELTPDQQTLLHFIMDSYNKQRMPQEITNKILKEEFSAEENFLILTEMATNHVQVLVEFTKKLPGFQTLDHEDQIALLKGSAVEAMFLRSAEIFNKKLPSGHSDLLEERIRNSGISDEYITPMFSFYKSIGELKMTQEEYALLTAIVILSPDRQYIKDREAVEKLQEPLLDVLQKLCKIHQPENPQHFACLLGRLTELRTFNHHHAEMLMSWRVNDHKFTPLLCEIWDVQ
Outline: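 Chimeric FXR-GAL4 activity in transiently transfected human HepG2 liver cells is scored as induction of reporter mRNA after 24 h of dosing. Detection uses RT-PCR with fluorescent labelling and capillary electrophoresis, with DMSO serving as baseline.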

[3] = molecular target: Hepatocyte nuclear factor 4-alpha (Homo sapiens) (UniProt P41235); assay: ATG_HNF4a_TRANS: Attagene TRANS-FACTORIAL HepG2 Assay for human Hepatocyte Nuclear Factor 4 alpha (HNF4a) (AID 2282982; active = hit-call score of the fitted dose curve at least 0.9, where 1 is the maximum); settings: HepG2 HNF4a transactivation reporter, mRNA readout
Hepatocyte nuclear factor 4-alpha (Homo sapiens), sequence (P41235 whole entry, looked up, the tested form may be a part): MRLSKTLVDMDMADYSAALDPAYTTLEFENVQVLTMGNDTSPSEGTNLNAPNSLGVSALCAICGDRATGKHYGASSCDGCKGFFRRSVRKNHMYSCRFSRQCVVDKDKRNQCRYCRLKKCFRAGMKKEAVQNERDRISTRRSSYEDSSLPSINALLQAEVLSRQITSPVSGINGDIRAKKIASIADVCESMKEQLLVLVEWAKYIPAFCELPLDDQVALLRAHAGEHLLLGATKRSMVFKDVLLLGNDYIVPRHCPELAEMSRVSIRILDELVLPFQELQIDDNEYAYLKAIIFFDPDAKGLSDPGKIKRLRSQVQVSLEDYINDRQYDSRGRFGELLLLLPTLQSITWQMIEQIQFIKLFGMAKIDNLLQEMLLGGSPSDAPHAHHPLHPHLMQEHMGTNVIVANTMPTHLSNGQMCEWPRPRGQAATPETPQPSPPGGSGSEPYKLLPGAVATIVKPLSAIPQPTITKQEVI
Outline: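 Activity of an exogenous HNF4a–Gal4 fusion scored as induced GAL4-UAS reporter transcripts after 24 h chemical exposure of transfected human HepG2 cells. Read-out via RT-PCR with 6-FAM labelling and capillary electrophoresis; rise over DMSO baseline.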

[4] = ATG_M_06_TRANS: Attagene TRANS-FACTORIAL HepG2 Assay for M06 Transcription Factor (Internal Marker) (AID 2282983; active = hit-call score of the fitted dose curve at least 0.9, where 1 is the maximum;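 note: reporter transcript level by RT-PCR then capillary electrophoresis fluorescence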); settings: HepG2 Attagene TRANS M06 internal marker reporter
Outline: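 Human liver HepG2 cells bearing transiently transfected chimeric NR-GAL4 reporter units were treated with chemicals for 24 h. Total RNA was reverse-transcribed, reporter sequences amplified and labelled, then quantified by capillary electrophoresis. Activity was fitted upward relative to DMSO.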

[5] = molecular target: Nuclear receptor subfamily 4 group A member 2 (Homo sapiens) (UniProt P43354); assay: ATG_NURR1_TRANS: Attagene TRANS-FACTORIAL HepG2 Assay for human Nuclear Receptor Related Protein 1 (NURR1) (AID 2282985; active = hit-call score of the fitted dose curve at least 0.9, where 1 is the maximum); settings: HepG2 Attagene TRANS reporter, mRNA readout
Outline: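 Reporter transcript induction, measured by RT-PCR with fluorescent labelling, HpaI digestion and capillary electrophoresis, after 24 hr dosing of human HepG2 cells transiently expressing an exogenous NR-Gal4 fusion with GAL4-UAS-driven reporters; DMSO as baseline.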

[6] = molecular target: Transcriptional activator Myb (Homo sapiens) (UniProt P10242); assay: ATG_Myb_CIS: Attagene CIS-FACTORIAL HepG2 Assay for human Myeloblastosis (Myb) Proto-Oncogene Transcription Factor (AID 2282986); settings: HepG2 Attagene CIS-FACTORIAL Myb reporter transcription; actives raise or lower the signal
Transcriptional activator Myb (Homo sapiens), sequence (P10242 whole entry, looked up): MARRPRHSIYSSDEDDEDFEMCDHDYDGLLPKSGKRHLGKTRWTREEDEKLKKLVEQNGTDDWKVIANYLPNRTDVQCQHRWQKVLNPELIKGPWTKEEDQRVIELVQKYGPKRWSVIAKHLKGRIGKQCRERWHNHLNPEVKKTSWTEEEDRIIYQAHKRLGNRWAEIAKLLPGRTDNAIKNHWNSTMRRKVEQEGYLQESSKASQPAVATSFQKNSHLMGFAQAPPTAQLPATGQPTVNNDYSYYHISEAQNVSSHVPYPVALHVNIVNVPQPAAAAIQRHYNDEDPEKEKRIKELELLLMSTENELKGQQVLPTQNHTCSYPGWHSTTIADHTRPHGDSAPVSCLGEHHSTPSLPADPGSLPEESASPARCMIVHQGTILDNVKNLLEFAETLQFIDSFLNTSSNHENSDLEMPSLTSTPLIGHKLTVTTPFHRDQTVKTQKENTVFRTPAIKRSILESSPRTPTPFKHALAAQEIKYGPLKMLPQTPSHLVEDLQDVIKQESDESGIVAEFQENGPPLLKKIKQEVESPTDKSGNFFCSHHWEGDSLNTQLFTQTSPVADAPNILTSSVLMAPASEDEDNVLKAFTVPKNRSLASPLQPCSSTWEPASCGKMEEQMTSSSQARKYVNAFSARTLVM
Outline: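 HepG2 cells were transiently transfected with cis-regulated multiple reporter transcription units reflecting endogenous Myb activity, then exposed to compound for 24 hours. Reporter mRNA was measured by RT-PCR with capillary electrophoresis; bidirectional fitting versus DMSO baseline.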

[7] = molecular target: Nuclear respiratory factor 1 (Homo sapiens) (UniProt Q16656); assay: ATG_NRF1_CIS: Attagene CIS-FACTORIAL HepG2 Assay for human Nuclear Respiratory Factor 1 (NRF1) Orphan Gene (AID 2282987); settings: HepG2 NRF1 cis-element reporter, Attagene multiplex; actives raise or lower the signal
Nuclear respiratory factor 1 (Homo sapiens), sequence (Q16656 whole entry, looked up): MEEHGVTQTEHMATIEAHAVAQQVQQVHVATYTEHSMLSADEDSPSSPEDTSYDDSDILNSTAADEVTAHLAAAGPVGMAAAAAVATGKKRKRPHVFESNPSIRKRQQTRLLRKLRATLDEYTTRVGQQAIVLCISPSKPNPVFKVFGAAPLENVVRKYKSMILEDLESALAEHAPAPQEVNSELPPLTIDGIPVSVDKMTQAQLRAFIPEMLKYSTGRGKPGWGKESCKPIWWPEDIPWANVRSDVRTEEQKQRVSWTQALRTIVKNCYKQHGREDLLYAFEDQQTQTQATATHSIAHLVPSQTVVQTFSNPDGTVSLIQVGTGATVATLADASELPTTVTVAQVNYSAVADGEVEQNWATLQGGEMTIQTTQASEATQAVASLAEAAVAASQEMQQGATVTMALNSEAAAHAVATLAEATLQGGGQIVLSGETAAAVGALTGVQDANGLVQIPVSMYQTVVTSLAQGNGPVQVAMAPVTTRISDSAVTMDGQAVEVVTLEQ
Outline: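 HepG2 cells transiently transfected with multiple reporter transcription units under cis-regulatory promoter control, so endogenous transcription-factor activity is read. After 24 h compound exposure, reporter mRNA quantified by RT-PCR, fluorescent labelling, HpaI digestion and capillary electrophoresis; bidirectional fitting versus DMSO.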

[8] = ATG_NFI_CIS: Attagene CIS-FACTORIAL HepG2 Assay for human Nuclear Factor I (NFI) (AID 2282989); settings: HepG2 cis-regulatory reporter, NFI response element transcription; actives raise or lower the signal
Outline: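 HepG2 cells transiently transfected with cis-element-driven multiplexed reporter transcription units, dosed for 24 h. Reporter mRNA quantified by RT-PCR, fluorescent labelling, HpaI digestion and capillary electrophoresis; bidirectional fit versus DMSO baseline.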

[9] = molecular target: Myc proto-oncogene protein (Homo sapiens) (UniProt P01106); assay: ATG_Myc_CIS: Attagene CIS-FACTORIAL HepG2 Assay for human Myelocytomatosis (Myc) Proto-Oncogene Transcription Factor (AID 2282990); settings: HepG2, Attagene cis-reporter transcription factor activity; actives raise or lower the signal
Myc proto-oncogene protein (Homo sapiens), sequence (P01106 whole entry, looked up): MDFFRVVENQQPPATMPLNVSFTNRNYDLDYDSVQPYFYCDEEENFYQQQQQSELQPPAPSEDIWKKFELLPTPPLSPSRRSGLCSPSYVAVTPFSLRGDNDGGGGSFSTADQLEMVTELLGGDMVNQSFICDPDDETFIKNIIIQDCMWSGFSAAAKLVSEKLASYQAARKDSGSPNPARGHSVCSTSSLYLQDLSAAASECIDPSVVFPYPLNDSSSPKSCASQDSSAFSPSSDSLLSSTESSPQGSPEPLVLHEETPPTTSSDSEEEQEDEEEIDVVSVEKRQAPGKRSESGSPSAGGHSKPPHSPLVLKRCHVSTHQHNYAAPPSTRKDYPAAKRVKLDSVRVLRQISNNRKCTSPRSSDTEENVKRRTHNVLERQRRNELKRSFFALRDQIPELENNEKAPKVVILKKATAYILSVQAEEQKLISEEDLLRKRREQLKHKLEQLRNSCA
Outline: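 Cells of the HepG2 human liver line bear multiple cis-driven reporter transcription units. Reporter mRNA after 24 h exposure is reverse-transcribed, amplified, labelled and resolved by capillary electrophoresis, with gain- or loss-of-signal fitting relative to DMSO.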

[10] = ATG_NRF2_ARE_CIS: Attagene CIS-FACTORIAL HepG2 Assay for human Nuclear Factor Erythroid 2 Related Factor 2 (NFR2) response to Antioxidant Response Elements (ARE) (AID 2282992); settings: HepG2 Attagene ARE/NRF2 reporter, transcription factor activity; actives raise or lower the signal;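 for AC50: reporter mRNA level measured by RT-PCR and capillary electrophoresis fluorescence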
Outline: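 Fluorescence intensity of reporter-specific cDNA fragments, separated by capillary electrophoresis, reflects mRNA induction in transfected HepG2 cells at 24 h. Activity is fitted bidirectionally, DMSO serving as baseline.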

[11] = ATG_Oct_MLP_CIS: Attagene CIS-FACTORIAL HepG2 Assay for human Octamer-Binding Transcription Factor (Oct) (AID 2282993); settings: HepG2 Attagene cis-factorial Oct reporter, mRNA; actives raise or lower the signal
Outline: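 HepG2 cells transiently transfected with cis-promoter-driven multiplexed reporter transcription units, dosed for 24 h. Reporter mRNA quantified by RT-PCR, fluorescent labelling, HpaI digestion and capillary electrophoresis; bidirectional fits versus DMSO baseline.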

[12] = molecular target: Cellular tumor antigen p53 (Homo sapiens) (UniProt P04637); assay: ATG_p53_CIS: Attagene CIS-FACTORIAL HepG2 Assay for human p53 Transcription Factor (AID 2282994); settings: HepG2 p53 cis-element reporter, Attagene mRNA; actives raise or lower the signal
Cellular tumor antigen p53 (Homo sapiens), sequence (P04637 whole entry, looked up): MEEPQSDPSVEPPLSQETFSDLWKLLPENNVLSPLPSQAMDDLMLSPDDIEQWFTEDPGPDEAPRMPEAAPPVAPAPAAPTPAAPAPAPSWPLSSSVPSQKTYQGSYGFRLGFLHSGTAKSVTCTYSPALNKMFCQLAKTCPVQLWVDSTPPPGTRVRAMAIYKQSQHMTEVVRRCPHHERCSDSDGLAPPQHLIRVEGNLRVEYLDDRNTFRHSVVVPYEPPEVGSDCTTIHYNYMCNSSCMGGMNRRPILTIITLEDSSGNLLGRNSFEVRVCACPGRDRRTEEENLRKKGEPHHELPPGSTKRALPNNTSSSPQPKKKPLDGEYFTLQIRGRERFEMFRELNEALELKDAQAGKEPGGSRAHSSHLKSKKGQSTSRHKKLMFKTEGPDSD
Outline: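 Transiently transfected HepG2 (multiple cis reporter transcription units); exposure 24 h; reporter RNA via RT-PCR, 6-FAM extension, 2 h HpaI digest at 37 C, CE detection; DMSO baseline.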

[13] = BSK_3C_TissueFactor: BioMAP Diversity Plus: 3C Assay for Tissue Factor Biomarker Activity (AID 2282997); settings: BioMAP 3C HUVEC, tissue factor biomarker readout; actives raise or lower the signal
Outline: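 Cells used were primary human umbilical vein endothelial cells. They were dosed with chemical, and after 24 h Tissue Factor was quantified by ELISA. Curves were fitted bidirectionally with DMSO as baseline.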

[14] = BSK_3C_uPAR: BioMAP Diversity Plus: 3C Assay for Urokinase-type plasminogen activator receptor (uPAR) Biomarker Activity (AID 2282998); settings: BioMAP 3C HUVEC, uPAR biomarker ELISA; actives raise or lower the signal
Outline: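 Human umbilical vein endothelial primary cells were exposed to test chemical for 24 h. Cell-surface uPAR was then quantified by ELISA, and responses were fitted bidirectionally against DMSO as negative control and baseline.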

[15] = BSK_3C_VCAM1: BioMAP Diversity Plus: 3C Assay for Vascular cell adhesion molecule 1 (VCAM1) Biomarker Activity (AID 2282999); settings: BioMAP 3C HUVEC, VCAM1 ELISA, cytokine-stimulated; actives raise or lower the signal
Outline: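 Activity fitted in both directions relative to DMSO, with ELISA measurement of the surface marker on primary HUVEC (3C) at 24 h post-treatment; parallel SRB staining (0.1% SRB, TCA-fixed, 560 nm) flagged overt cytotoxicity.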

[16] = molecular target: Oxysterols receptor LXR-alpha (Homo sapiens) (UniProt Q13133); assay: ATG_LXRa_TRANS: Attagene TRANS-FACTORIAL HepG2 Assay for human Liver X Receptor alpha (LXRa) (AID 2282980; active = hit-call score of the fitted dose curve at least 0.9, where 1 is the maximum); settings: HepG2 Attagene TRANS reporter, LXRa transactivation
Oxysterols receptor LXR-alpha (Homo sapiens), sequence (Q13133 whole entry, looked up): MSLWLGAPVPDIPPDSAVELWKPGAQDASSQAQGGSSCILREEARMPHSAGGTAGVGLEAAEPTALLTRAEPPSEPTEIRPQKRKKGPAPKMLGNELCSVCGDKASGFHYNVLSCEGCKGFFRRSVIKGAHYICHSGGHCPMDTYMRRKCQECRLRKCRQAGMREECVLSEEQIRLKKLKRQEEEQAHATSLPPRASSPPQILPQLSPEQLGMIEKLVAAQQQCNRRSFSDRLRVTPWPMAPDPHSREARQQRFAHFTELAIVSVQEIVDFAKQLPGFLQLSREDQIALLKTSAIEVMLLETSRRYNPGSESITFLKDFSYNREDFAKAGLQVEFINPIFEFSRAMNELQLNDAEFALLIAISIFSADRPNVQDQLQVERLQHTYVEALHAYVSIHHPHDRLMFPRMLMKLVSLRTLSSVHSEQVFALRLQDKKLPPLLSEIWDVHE
Outline: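 Transient HepG2 transfectants, 24 h dosing, RT-PCR/CE mRNA reporter quantitation; gain-of-signal vs DMSO.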

[17] = molecular target: Oxysterols receptor LXR-beta (Homo sapiens) (UniProt P55055); assay: ATG_LXRb_TRANS: Attagene TRANS-FACTORIAL HepG2 Assay for human Liver X Receptor beta (LXRb) (AID 2282981; active = hit-call score of the fitted dose curve at least 0.9, where 1 is the maximum); settings: HepG2 Attagene TRANS GAL4-LXRb reporter, mRNA
Oxysterols receptor LXR-beta (Homo sapiens), sequence (P55055 whole entry, looked up, the tested form may be a part): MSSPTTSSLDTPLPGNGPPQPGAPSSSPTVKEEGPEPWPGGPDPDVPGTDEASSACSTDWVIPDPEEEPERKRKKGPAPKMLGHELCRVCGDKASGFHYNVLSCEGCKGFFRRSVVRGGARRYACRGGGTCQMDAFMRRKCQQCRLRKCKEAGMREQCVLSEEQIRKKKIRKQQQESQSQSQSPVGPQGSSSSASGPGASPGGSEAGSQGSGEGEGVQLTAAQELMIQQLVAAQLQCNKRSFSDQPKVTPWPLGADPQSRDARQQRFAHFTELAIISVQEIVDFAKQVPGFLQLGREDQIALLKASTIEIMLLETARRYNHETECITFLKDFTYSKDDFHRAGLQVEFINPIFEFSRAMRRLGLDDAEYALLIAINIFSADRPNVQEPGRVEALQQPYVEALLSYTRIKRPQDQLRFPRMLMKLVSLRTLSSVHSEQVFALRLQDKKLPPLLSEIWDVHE
Outline: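 After 24 h chemical treatment of transfected HepG2 cells carrying exogenous NR-Gal4 chimeras, reporter mRNA was quantified by fluorescent RT-PCR and capillary electrophoresis; activity taken as increase over DMSO controls.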

[18] = ATG_M_32_TRANS: Attagene TRANS-FACTORIAL HepG2 Assay for M32 Transcription Factor (Internal Marker) (AID 2282984; active = hit-call score of the fitted dose curve at least 0.9, where 1 is the maximum;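 note: transcript level of a background control reporter unit measured by RT-PCR and capillary electrophoresis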); settings: HepG2 Attagene TRANS M32 internal marker reporter
Outline: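 Internal background reporter in transfected HepG2: after 24 h chemical exposure, RNA reverse-transcribed, reporter cDNA amplified, fluorescently labelled and HpaI-cut, then sized by capillary electrophoresis. Gain of signal fitted against DMSO control.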

[19] = ATG_NF_kB_CIS: Attagene CIS-FACTORIAL HepG2 Assay for human Nuclear Factor Kappa B (NF-kB) (AID 2282991); settings: HepG2 Attagene cis-factorial NF-kB reporter mRNA; actives raise or lower the signal
Outline: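 HepG2 cells transiently transfected with multiplexed cis-element reporter units measuring endogenous transcription factor activity; reporter mRNA read 24 h after dosing by RT-PCR, fluorescent labelling, HpaI digestion and capillary electrophoresis. Bidirectional fit against DMSO baseline.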

Measured: AC50

C[N+](C)(C)CCCNS(=O)(=O)C(F)(F)C(F)(F)C(F)(F)C(F)(F)C(F)(F)C(F)(F)C(F)(F)C(F)(F)F
inactive: [1] | [2] | [3] | [4] | [5] | [6] | [7] | [8] | [9] | [10] | [11] | [12] | [13] | [14] | [15]
active: [13] 41.3 µM | [14] 20.7 µM

CCCCCCCCCCCC(=O)OCC
not listed: [2] | [3] | [4] | [13] | [14] | [15]
inactive: all other assays above

COC(C=C(C)CCC=C(C)C)OC
active: [10] 59.2 µM
inactive: [1] | [2] | [5] | [6] | [8] | [9] | [19] | [11] | [12]

CCNc1nc(NC(C)(C)C)nc(OC)n1
not listed: [3] | [4] | [5] | [7] | [16] | [18]
inactive: all other assays above

COc1cc(C)ccc1O
active: [10] 17.4 µM
not listed: [2] | [3] | [5] | [13] | [14] | [15] | [19]
inactive: all other assays above

CC1CC(=O)CC(C)(C)C1 (centres undefined)
not listed: [2] | [3] | [5] | [13] | [14] | [15] | [18]
inactive: all other assays above

CCCCCCCCCCCC(C)=O
active: [7] 158 µM | [10] 75.2 µM | [12] 147 µM | [13] 25.4 µM | [14] 34.5 µM | [15] 29.8 µM
inactive: [1] | [2] | [3] | [6] | [8] | [9] | [11]

CCC(C)C(=O)OC (centres undefined)
not listed: [5] | [13] | [14] | [15] | [16] | [17]
inactive: all other assays above

CC12CCC(CC1)C(C)(C)O2
not listed: [8] | [13] | [14] | [15] | [16] | [17] | [18] | [19]
inactive: all other assays above
